The antibiotic and cytotoxicity screens of Wong et al. (2023)
Out of some 39,000 compounds screened, about 1,500 (3.8%) were called active. The sample as a whole holds a higher share of actives than the screen did.

The molecules below were run on HSkMC (human skeletal muscle cells) (assay: cytotoxicity call (relative viability < 0.9)). Details: 10 µM.

Compound | cytotoxicity call
CO[C@H]1O[C@H](CO)[C@@H](OC(=O)Nc2ccc(Oc3ccccc3)cc2)[C@H](OC(=O)Nc2ccccc2)[C@H]1OC(=O)Nc1ccccc1 | inactive
Cc1ccc(S(=O)(=O)N(C)C[C@@H]2Oc3c(NC(=O)c4cnccn4)cccc3C(=O)N([C@H](C)CO)C[C@@H]2C)cc1 | inactive
C[C@H]1CN([C@@H](C)CO)C(=O)c2cccc(NC(=O)Nc3ccc(C(F)(F)F)cc3)c2O[C@H]1CN(C)S(=O)(=O)c1ccc(Cl)cc1 | active
C[C@@H]1CN([C@H](C)CO)S(=O)(=O)c2ccc(-c3ccc(C(=O)N(C)C)cc3)cc2O[C@@H]1CN(C)C(=O)C1CC1 | inactive
COc1ccc2c3c([nH]c2c1)[C@@H](CO)N(C[C@]13CCN(CC1)Cc1cc(on1)-c1ccccc1)C(=O)Nc1ccc(cc1)F | active
CCCNC(=O)N1C[C@@H](O)COC[C@H]2O[C@H](CC(=O)NCc3ccncn3)CC[C@@H]21 | inactive
O=C(O)CC[C@H]1CCCCN1 | inactive
C[C@H](CO)N1C[C@H](C)[C@H](CN(C)C(=O)NC2CCCCC2)Oc2c(NC(=O)Nc3ccc(C(F)(F)F)cc3)cccc2C1=O | inactive
CC(=O)NC1C(O)CC(O)(C(=O)O)OC1C(O)C(O)CO (configuration not stated) | inactive
C[C@@H]1CCCCO[C@@H](CN(C)Cc2ccc(Cl)c(Cl)c2)[C@@H](C)CN([C@@H](C)CO)C(=O)c2cc(NC(=O)Nc3ccc4c(c3)OCO4)ccc2O1 | active
COC[C@H]1CNN1C(=O)c1cc(C)oc1C | inactive
COc1ccc(NC(=O)N2CCCCN3[C@H](COCCN(C)C)[C@H](c4ccc(C#Cc5ccccc5)cc4)[C@@H]3C2)cc1 | active
CC(C)NC(=O)N(C)C[C@H]1Oc2ccc(NC(=O)Cn3cnnn3)cc2CC(=O)N([C@H](C)CO)C[C@@H]1C | inactive
CCC(=O)N[C@H]1C=C[C@H](CC(=O)OC)O[C@@H]1CO | inactive
COc1ccc(-c2cnc3c(c2)C(=O)N([C@H](C)CO)C[C@H](C)[C@H](CN(C)S(=O)(=O)c2cccs2)O3)cc1 | inactive
COc1ccc(CN(C)C[C@H]2Oc3c(NC(=O)Nc4ccc(C(F)(F)F)cc4)cccc3C(=O)N([C@@H](C)CO)C[C@H]2C)cc1 | inactive
CCCN(C)C[C@@H]1OCCCC[C@@H](C)Oc2ccc(NC(=O)Nc3ccc(C(F)(F)F)cc3)cc2C(=O)N([C@H](C)CO)C[C@@H]1C | inactive
C[C@H](CO)N1C[C@H](C)[C@H](CN(C)C(=O)Cc2ccncc2)Oc2cc(C#CC3(O)CCCC3)ccc2S1(=O)=O | inactive
C[C@H](CO)N1C[C@H](C)[C@@H](CN(C)S(=O)(=O)c2cccs2)Oc2c(NC(=O)c3cnccn3)cccc2C1=O | inactive
C[C@@H]1CN([C@@H](C)CO)C(=O)Cc2cc(NC(=O)Nc3cccc4ccccc34)ccc2O[C@@H]1CN(C)Cc1ccc2c(c1)OCO2 | inactive
COc1ccc(N2C(=O)C[C@@H](c3ccc(Br)cc3)[C@H]2C(=O)Nc2cccc3cccnc23)cc1 | inactive

Compound | cytotoxicity call
C[C@H](CO)N1C[C@H](C)[C@@H](CN(C)C(=O)Nc2cccc3ccccc23)Oc2ccc(NC(=O)Nc3ccc4c(c3)OCO4)cc2CC1=O | active
N/C(=N/O)c1cnc2n(c1=O)CCS2 | inactive
O=C(Nc1cc(C(F)(F)F)cc(C(F)(F)F)c1)Nc1c(Br)cc(Br)cc1-c1nn[nH]n1 | inactive
C[C@@H]1CCCCO[C@H](CN(C)CC2CCCCC2)[C@H](C)CN([C@H](C)CO)C(=O)c2cc(NC(=O)CCC(F)(F)F)ccc2O1 | inactive
CCNC(=O)c1cc2c(c(-c3cccc(-c4cc5ccccc5o4)c3)n1)[C@@H](CCO)N(C(=O)NC(C)C)C2 | inactive
CN(C)CCCCCCNC(=O)[C@@H]1C[C@@H]2C(=O)NCC(=O)N2[C@@H]1c1cccc(OCCO)c1 | inactive
O=C1O[C@@H](c2ccccc2)[C@@H](c2ccccc2)N2[C@@H](c3ccc(O)cc3)[C@]3(C(=O)Nc4ccccc43)[C@@H](C(=O)NC[C@H](O)c3ccccc3)[C@H]12 | inactive
CC(C)NC(=O)N(C)C[C@@H]1Oc2ccc(NS(=O)(=O)c3cccs3)cc2C(=O)N([C@H](C)CO)C[C@@H]1C | inactive
CCCCCCOC(=O)N=C(N)c1ccc(NCc2nc3cc(C(=O)N(CCC(=O)OCC)c4ccccn4)ccc3n2C)cc1.CS(=O)(=O)O | inactive
C=CC[C@@H](CC(=O)N[C@@H](CO)Cc1ccccc1)C(=O)NC[C@H](OC(=O)[C@@H](CC=C)Cc1ccc(F)cc1)c1ccccc1 | inactive
C[C@@H]1CN([C@@H](C)CO)C(=O)c2cccc(NC(=O)c3ccc(-c4nccs4)cc3)c2O[C@@H]1CN(C)Cc1ccccc1 | inactive
Cc1ccc(-c2ccc3c(c2)O[C@@H](CN(C)C(=O)NC(C)C)[C@H](C)CN([C@H](C)CO)S3(=O)=O)cc1 | inactive
C[C@H]1CN([C@@H](C)CO)C(=O)c2cc(NC(=O)C3CCCCC3)ccc2O[C@H]1CN(C)Cc1ccc(-c2ccccc2)cc1 | inactive
C[C@@H]1CN([C@H](C)CO)C(=O)c2cccc(NC(=O)Nc3ccccc3)c2O[C@H]1CN(C)Cc1ccc(-c2ccccc2)cc1 | active
Cc1noc(C)c1NC(=O)N(C)C[C@@H]1OCCCC[C@@H](C)Oc2ccc(NC(=O)CCCCCC(=O)Nc3ccccc3N)cc2C(=O)N([C@H](C)CO)C[C@@H]1C | inactive
CN1CCCN=C1C=Cc1cccc(O)c1.O=C(O)c1cc2ccccc2c(Cc2c(O)c(C(=O)O)cc3ccccc23)c1O | inactive
COc1ccc(S(=O)(=O)N(C)C[C@H]2Oc3ccc(NC(=O)Cn4cnnn4)cc3CC(=O)N([C@@H](C)CO)C[C@@H]2C)cc1 | inactive
O=C(C[C@H]1CC[C@H](NS(=O)(=O)c2ccc(F)cc2)[C@H](CO)O1)N1CCC(Cc2ccccc2)CC1 | inactive
Cc1noc(C)c1S(=O)(=O)Nc1ccc2c(c1)C(=O)N([C@H](C)CO)C[C@H](C)[C@@H](CN(C)S(=O)(=O)c1ccc(F)cc1)O2 | inactive
CN(C)C1CCN(C(=O)c2cnc(-c3noc4cc(-c5ccccc5C(F)(F)F)ccc34)s2)CC1 | inactive
C[C@H]1CN([C@@H](C)CO)C(=O)c2cccc(NC(=O)Nc3ccc(C(F)(F)F)cc3)c2O[C@@H]1CN(C)Cc1ccc(Cl)c(Cl)c1 | active

Compound | cytotoxicity call
C[C@@H]1CN([C@H](C)CO)C(=O)c2cc(NS(C)(=O)=O)ccc2O[C@@H](C)CCCCO[C@@H]1CN(C)Cc1ccncc1 | inactive
Cc1ccc(CSc2nnc(CCN)o2)cc1 | inactive
CN(C)CCO[C@@H]1CC[C@@H]2[C@H]1OCCN2S(C)(=O)=O | inactive
CSCC[C@H](NC(=O)[C@H](Cc1c[nH]c2ccccc12)NC(=O)CNC(=O)[C@@H](NC(=O)[C@H](Cc1ccc(OS(=O)(=O)O)cc1)NC(=O)[C@H](CC(=O)O)NC(=O)[C@H](CCC(N)=O)NC(=O)[C@@H]1CCC(=O)N1)[C@@H](C)O)C(=O)N[C@@H](CC(=O)O)C(=O)N[C@@H](Cc1ccccc1)C(N)=O | inactive
COc1ccc(NC(=O)Nc2cccc3c2O[C@H](CN(C)C(=O)Nc2cccc4ccccc24)[C@H](C)CN([C@H](C)CO)C3=O)cc1 | inactive
CC(C)C[C@@H]1C(=O)O[C@H](C)C(=O)N(C)[C@@H](CC(C)C)C(=O)O[C@H](Cc2ccc(N3CCOCC3)cc2)C(=O)N(C)[C@@H](CC(C)C)C(=O)O[C@H](C)C(=O)N(C)[C@@H](CC(C)C)C(=O)O[C@H](Cc2ccc(N3CCOCC3)cc2)C(=O)N1C | active
Cc1c(-c2ccc(C(N)=O)c3[nH]c4cc(C(C)(C)O)ccc4c23)cccc1-n1cnc2ccccc2c1=O | active
COc1ccc(S(=O)(=O)N(C)C[C@H]2Oc3ccc(NC(=O)C4CC4)cc3CC(=O)N([C@H](C)CO)C[C@@H]2C)cc1 | inactive
COc1ccc2c3c([nH]c2c1)[C@@H](CO)N(Cc1ccc(cc1)Cl)C[C@]13CCN(CC1)Cc1ccccc1 | active
COc1cccc(S(=O)(=O)Nc2ccc3c(c2)[C@@H]2C[C@H](CC(=O)NCc4ccccc4F)O[C@H](CO)[C@@H]2O3)c1 | inactive
C=CCC[C@@H](Cc1ccc(F)cc1)C(=O)O[C@H](CNC(=O)[C@@H](CC=C)CC(=O)N[C@H](CO)Cc1ccccc1)c1ccccc1 | inactive
Cc1cc(C(=O)Nc2cccc3c2O[C@H](CN(C)Cc2ccc(Oc4ccccc4)cc2)[C@@H](C)CN([C@@H](C)CO)C3=O)n(C)n1 | inactive
Cc1cccc(Oc2ccc(NC(=O)C3CCC(C)CC3)cc2)c1 (configuration not stated) | inactive
COc1ccc(-c2ccc3c(c2)O[C@H](CN(C)CC2CCOCC2)[C@@H](C)CN([C@@H](C)CO)S3(=O)=O)cc1 | inactive
N[C@@H]1CC[C@@H](CCn2cc(-c3cccc(F)c3)nn2)O[C@H]1CO | inactive
O=C(C[C@@H]1CC=CC[C@H](NC(=O)OCC2c3ccccc3-c3ccccc32)C(=O)O[C@@H](c2ccccc2)CNC1=O)N[C@@H](CO)Cc1ccccc1 | active
COc1ccc(S(=O)(=O)Nc2ccc3c(c2)CC(=O)N([C@@H](C)CO)C[C@H](C)[C@@H](CN(C)S(=O)(=O)c2ccc(OC)cc2)O3)cc1 | inactive
C[C@H]1CN([C@@H](C)CO)C(=O)Cc2cc(NS(=O)(=O)c3ccc(F)cc3)ccc2O[C@H]1CN(C)Cc1ccc(Oc2ccccc2)cc1 | active
C[C@@H]1CN([C@@H](C)CO)C(=O)c2cc(NS(=O)(=O)c3cccs3)ccc2O[C@@H](C)CCCCO[C@H]1CN(C)Cc1ccccc1 | inactive
CC(C)CC#Cc1ccc2c(c1)O[C@H](CN(C)S(=O)(=O)c1cccc(F)c1)[C@H](C)CN([C@@H](C)CO)S2(=O)=O | inactive
